# Assay results: ChEMBL document CHEMBL3988442, “University of Dundee, Small-Polar-MMV Screening Library” (2021)
# In all, about 85,000 compounds went through this assay and about 440 (0.52%) showed an effect of 50% or more. Many of the other results were omitted from the sample, so strong results are more common in it than they were.
# Test: In vitro enzyme assay to detect hydrolysis of chlorophenol red-beta-D-[…] directly proportional to the number of Toxoplasma stably expressing beta-galactosidase
# Assay type: functional, organism-based, Toxoplasma gondii
# Design: scale not given: in the data most compounds retested in dose-response had high values
Structure (SMILES),Percent Effect (50 µM) [%],Percent Effect (10 µM) [%]
CCN1CCCN(C(=O)c2ccccc2COC)CC1,3.121,–
Cc1cc(C)n(CCC(=O)NCc2ccccn2)n1,-3.878,–
COCCC1(CN2CCC(C(N)=O)C2)CCC1 (configuration not stated),68.22,–
COC(=O)N1CCC(Nc2nnc(C(F)(F)F)s2)CC1,9.072,–
COC(C(=O)NC1(C)CCOCC1)c1ccccc1 (configuration not stated),-2.025,–
COC(C)(C)C(=O)CSc1cc(C#N)ccn1,9.152,–
CN(C)c1ncccc1N,1.469,–
NC(=O)c1ccc(NC(=O)CCN2CC(O)C2)cc1,-17.28,–
CCNC(=O)CNc1noc(C(C)(C)C)n1,-18.17,–
CCc1noc(CC)c1CNC(=O)Nc1cccc(C(=O)N(C)C)c1,–,-1.441
Cc1noc(NC(=O)c2ccc(F)cc2)n1,–,-4.949
Cn1nc(C(=O)N2CCOCC2)c(Br)c1C(F)(F)F,24.28,–
O=C(NCCCN1CCCC1=O)c1ccc(-n2ccc3ccccc32)s1,–,17.83
Cc1cc(CN2CCCC2)cc(Oc2ccc3c(c2)CC(CN)O3)c1 (configuration not stated),–,-8.923
CCCOc1ccc2ccccc2c1CN1CC[C@@]2(O)CCNC[C@H]2C1,–,3.549
CCn1nc(C)c2nc(C(C)C)nc(NCCOC)c21,–,21.04
COCc1nc(C2CCN(S(C)(=O)=O)C2)no1 (configuration not stated),-61,–
COc1ccc(C2CCCN2c2cnccn2)c(OC)c1 (configuration not stated),–,-3.299
CC1(CCNC(=O)c2ccon2)OCCO1,9.96,–

Structure (SMILES),Percent Effect (50 µM) [%],Percent Effect (10 µM) [%]
O=C(CCOc1cccc(F)c1)N1CCCC(n2cncn2)C1 (configuration not stated),–,-5.343
Cc1nc(CNC(=O)N(C)Cc2ccncc2)cs1,-10.17,–
COCC1CN(Cc2ccc(C)s2)Cc2nnn(C)c21.O=C(O)C(F)(F)F (configuration not stated),–,3.713
CC(C)(C)c1nccc(C2(c3ccccc3Cl)CCNCC2)n1,–,94.8
O=c1cc(-c2cc(O)cc(CCC3CCCCN3)c2)cc[nH]1 (configuration not stated),–,0.1729
O=C(NC1CC1)C1CCCN1c1ccc2nnnn2n1 (configuration not stated),14.68,–
O=C(CCN1C(=O)CCC1=O)OCCc1cccs1,-8.658,–
Nc1nc(N)nc(CN2CCCC2c2cccs2)n1 (configuration not stated),61.8,–
Cc1csc(S(=O)(=O)NCCCOCC2CCCO2)n1 (configuration not stated),-3.897,–
N#CC1CCCN(C(=O)c2cnc3ccccc3c2)C1 (configuration not stated),-3.341,–
Cc1nn(C)c2c(=O)n(CC(=O)Nc3cc(Cl)cc(Cl)c3)nnc12,–,-3.347
CCn1ncc(-c2cc(C(F)(F)F)nc(N3CCC(N)CC3)n2)c1C,–,74.85
CCn1ccc(C(=O)NCc2ccco2)n1,-13.38,–
COCC(C)S(=O)(=O)N1CCCCC1 (configuration not stated),6.357,–
O=C(CN1CC(c2nc(C3CC3)no2)C1)N1CCOCC1.O=C(O)C(=O)O,–,76.44
NC(=O)C(NC(=O)C1CC=CC1)c1ccc(F)cc1 (configuration not stated),-2.351,–
NC(=O)CCSc1nc2ncccn2n1,-6.184,–
Cc1nc(-n2nc(C3CC3)cc2NC(=O)C(C)C)[nH]c(=O)c1C,–,79.17
Cc1cscc1C(=O)NCCc1cncn1C,-7.221,–

Structure (SMILES),Percent Effect (50 µM) [%],Percent Effect (10 µM) [%]
CC1C(=O)NCCN1C(=O)c1cc(-c2ccco2)on1 (configuration not stated),0.5841,–
CC(C)=CCN1CCOC(Cn2nc(C)cc2C)C1 (configuration not stated),–,97.95
OC1(Cc2ccccn2)CCNCC1,-0.4203,–
O=C(CC1CSCCN1)NCCc1ccc(F)cc1F (configuration not stated),0.8144,–
CCOCCCNc1cc(C)nn2cnnc12,–,66.33
CC(=O)NCCCS(=O)(=O)c1ccc(C)cn1,-5.9,–
CCOC1CCCN(C(=O)c2ccc(C)[nH]c2=O)C1 (configuration not stated),1.701,–
OC[C@H]1CCCN1c1nccc(-c2cncnc2C2CCCCC2)n1,–,29.63
COc1c(C(=O)NCC(C)C)nnn1Cc1ccccc1,–,74.28
O=C(CN1CCNCC1)NCCSc1ccc(Cl)cc1,4.461,–
Cc1ccc(C(=O)COC(=O)c2cccnc2N)cc1,-8.374,–
NC1CSc2ccccc21 (configuration not stated),16.15,–
CCNC(=O)NCc1nn(CCN2CCCC2)c(=O)c2ccccc12,–,21.21
COc1csc(-c2cc(N)[nH]n2)c1,7.911,–
CC(O)c1c(F)cccc1-n1cncn1 (configuration not stated),-28.05,–
Cc1cc(C(=O)NCCc2noc(C3CC3)n2)[nH]n1,12.77,–
O=C(CCn1cccn1)Nc1cncc(Br)c1O,-6.766,–
O=C1NC(c2cc[nH]n2)Nc2ncccc21 (configuration not stated),-9.997,–
Cc1cc(C)n(CC2CN(CC3CCCC3)CCO2)n1 (configuration not stated),–,-2.525
